The record followed here is PubChem BioAssay (NCI).

About 83,000 compounds went through this panel and 20% of them were active in at least one assay; those are over-represented in the sample as a whole.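 Step 1: grow cells in 96-well plates. Step 2: add test compound at a single concentration. Step 3: incubate 48 h. Step 4: record percent growth.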 Unmarked numbers belong to inactive results. Activity calls are given as the source filed them. How the source made its calls: active means growth percent below 10; inactive means the rest.

Test systems include T-47D breast; BT-549 breast; MDA-MB-435 melanoma; SW-620 colon; MCF7 breast; HCT-116 colon; HCC-2998 colon; KM12 colon.
Holding throughout (assay): NCI-60 one-dose screen, 48 h (100 = growth as untreated, 0 = no growth, -100 = all killed)
What all share (conditions): 10 µM unless noted

`COc1ccc(N2CCN(C(=O)c3sc4nc(C)c(Br)c(C)c4c3N)CC2)cc1`: the growth was 79% with T-47D breast; 88.2% in the experiment on BT-549 breast; 98.7% with MDA-MB-435 melanoma; 104% with SW-620 colon; 81% in the experiment on MCF7 breast; 99% in the experiment with HCT-116 colon. Besides, the growth in the experiment with HCC-2998 colon was 97.1%; in the experiment on KM12 colon it was 94%.

Regarding `CC1(C)C(N)=Nc2cc(OCCCN3Cc4ccccc4C3)c(OCC3CC3)cc21`, the growth in the experiment with T-47D breast was 45.8%; in the experiment on BT-549 breast, 76.5%; with MDA-MB-435 melanoma, 66.6%; in the experiment on SW-620 colon it was 87.8%; in the experiment with MCF7 breast it was 50.4%; in the experiment with HCT-116 colon, 49.2%. In addition, the growth in the experiment on HCC-2998 colon is 11.9%; in the experiment on KM12 colon it was 84.2%.

On to `NS(=O)(=O)c1ccc(-c2cc(-c3nnc(SCC(=O)Nc4ccc(C(=O)/C=C/c5ccc(Cl)cc5)cc4)n3-c3ccccc3)c3ccccc3n2)cc1`, for which the growth was 79.9% in the experiment on T-47D breast; 97.9% in the experiment on BT-549 breast; 94% in the experiment with MDA-MB-435 melanoma; 97.7% in the experiment on SW-620 colon; 70.6% in the experiment with MCF7 breast; 7.54% (active) in the experiment with HCT-116 colon. Also, the figures for the growth in the experiment on HCC-2998 colon and in the experiment with KM12 colon were 105% and 92.1%, respectively.

On to `O=C(Nc1ccc(Br)cc1)C1=NCCCCN1`, for which the growth with T-47D breast was 71.3%; with BT-549 breast, 87.5%; in the experiment with MDA-MB-435 melanoma, 75.3%; with SW-620 colon, 67.3%; in the experiment on MCF7 breast, 81%; in the experiment on HCT-116 colon, 80.2%. For the same compound, the growth in the experiment with HCC-2998 colon was 106%; with KM12 colon it was 75.6%.

Take `CN1CCN(C(=S)SCCCCOc2cc(=O)oc3ccccc23)CC1`: the growth in the experiment with T-47D breast is 55.6%; in the experiment with BT-549 breast, 81.3%; in the experiment on MDA-MB-435 melanoma, 96.7%; in the experiment with SW-620 colon, 100%; with MCF7 breast it was 78.6%; with HCT-116 colon, 86.8%. The results for the growth in the experiment on HCC-2998 colon and in the experiment with KM12 colon were 98.1% and 85.4%, respectively.

For `COC(=O)c1c2c(c(C)[n+]([O-])c1C)C(=O)C(NCc1ccc(OC)cc1)=CC2=O`, the growth was 3.48% (active) with T-47D breast; 56% in the experiment with BT-549 breast; -67.6% (active) in the experiment with MDA-MB-435 melanoma; 6.71% (active) in the experiment on SW-620 colon; -7.88% (active) in the experiment on MCF7 breast; 3.89% (active) in the experiment with HCT-116 colon. For the same compound, the growth in the experiment on HCC-2998 colon was 15.1%; in the experiment with KM12 colon, 14.3%.

With `C=CN(C(=O)N1CCN(c2cc3c(cc2F)c(=O)c(C(=O)O)cn3C2CC2)CC1)c1nc(-c2ccc(OC)cc2)cs1`, the growth is 44.1% in the experiment on T-47D breast; 14.8% with BT-549 breast; 19.7% in the experiment on MDA-MB-435 melanoma; 22.2% in the experiment with SW-620 colon; 8.52% (active) in the experiment on MCF7 breast; 11.4% in the experiment on HCT-116 colon. Further, the growth in the experiment on HCC-2998 colon is 34.3%; with KM12 colon, 21.4%.

Regarding `COc1cc(C(=O)c2c(-c3ccccc3)oc3c(OC)cccc23)cc(OC)c1OC`, the growth was 58.2% with T-47D breast; -5.83% (active) in the experiment with BT-549 breast; -28.9% (active) with MDA-MB-435 melanoma; 20.1% with SW-620 colon; 10.1% in the experiment with MCF7 breast; -8.11% (active) in the experiment with HCT-116 colon. Further, the growth is -4.94% (active) with HCC-2998 colon and 3.21% (active) in the experiment with KM12 colon.

For `CC(C)CCN(CCC(C)C)CC(O)c1cc2c(c3ccccc13)CCCC2` (stereo not given), the growth in the experiment with T-47D breast is 59%; in the experiment with BT-549 breast, 103%; in the experiment with MDA-MB-435 melanoma it was 98.4%; in the experiment with SW-620 colon, 59%; in the experiment on MCF7 breast it was 78.5%; with HCT-116 colon, 50.5%. For the same compound, the values for the growth with HCC-2998 colon and in the experiment with KM12 colon were 30.1% and 64.6%, respectively.

Consider `N#CC1CCc2c(c(-c3ccc4nc(N)sc4c3)nc3ccc4[nH]ncc4c23)C1` (stereo not given), for which the growth is 94% in the experiment with T-47D breast; 65.5% in the experiment with BT-549 breast; -2.8% (active) in the experiment on MDA-MB-435 melanoma; 39.1% in the experiment with SW-620 colon; 21.7% with MCF7 breast; 25.6% in the experiment with HCT-116 colon. Further, the growth in the experiment on HCC-2998 colon is 48.2%; in the experiment with KM12 colon it was 24.4%.

As for `CCOC(=O)C(=Cc1ccc(-c2ccccc2)cc1)C(=O)OCC`, the growth with T-47D breast is 27.8%; with BT-549 breast it was 30.7%; in the experiment with MDA-MB-435 melanoma, 38.3%; in the experiment on SW-620 colon it was 10.8%; in the experiment with MCF7 breast it was 16.9%; with HCT-116 colon, -10.1% (active). The growth in the experiment with HCC-2998 colon is 76.2%; in the experiment on KM12 colon, 36.6%.

With `COC(=O)CC[C@@H]1O[C@@H](c2ccc(F)cc2)[C@@H](O)[C@H]1O`, the growth with T-47D breast was 104%; with BT-549 breast, 105%; in the experiment on MDA-MB-435 melanoma, 98.4%; in the experiment with SW-620 colon, 101%; in the experiment with MCF7 breast, 96%; in the experiment on HCT-116 colon it was 89.3%. Moreover, the growth in the experiment with HCC-2998 colon is 99.6%; in the experiment with KM12 colon, 99.7%.

In the case of `COc1cc2nc3sc(C(=O)Nc4ccc(C(=O)OC(C)C)cc4)c(C(=O)Nc4ccc(Cl)cc4C)n3c(=O)c2cc1OC`, the growth was 46.5% in the experiment on T-47D breast; 96.7% in the experiment on BT-549 breast; 76.5% with MDA-MB-435 melanoma; 38.7% in the experiment with SW-620 colon; 52.2% in the experiment on MCF7 breast; 76.3% in the experiment on HCT-116 colon. For the same compound, the values for the growth with HCC-2998 colon and in the experiment on KM12 colon were 20.5% and 52.3%, respectively.

As for `Cc1ccc(C=C2C(=O)NC(=O)NC2=O)cc1`, the growth is 113% in the experiment with T-47D breast; 104% in the experiment on BT-549 breast; 109% with MDA-MB-435 melanoma; 109% with SW-620 colon; 98.8% in the experiment on MCF7 breast; 108% in the experiment with HCT-116 colon. The growth in the experiment on HCC-2998 colon is 112%; with KM12 colon it was 108%.

On to `CCCCNC(=O)c1cc([N+](=O)[O-])cc(C2CCCCC2)c1O`, for which the growth with T-47D breast is 12%; in the experiment with BT-549 breast, 36.5%; with MDA-MB-435 melanoma, 33.3%; in the experiment with SW-620 colon it was 68.6%; with MCF7 breast it was 39.3%; in the experiment with HCT-116 colon, 27.8%. Further, the results for the growth in the experiment on HCC-2998 colon and in the experiment on KM12 colon were 25% and 39.5%, respectively.
